VP16 counter: VP16 counterscreen qHTS for inhibitors of ROR gamma transcriptional activity; Potency, µM (titrated, usually from 53.6 µM), for the others: top-dose activity, negative = inhibition, usual class: inhibitors; AID 2546, 2010; 310,000 compounds, 3.5% hits; Drosophila S2 Gal4-VP16 UAS-luciferase, luminescence, 20 h;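 also: Gal4-VP16 expression switched on by copper sulfate through the metallothionein promoter; % is scaled to controls: 0 for no effect and ±100 for the full control effect; nearly all actives have a fitted effect of over 50% in size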
PINK1 expr mod: A Quantitative High throughput Screen to Identify Chemical Modulators of PINK1 Expression | 410,000 compounds, 0.2% hits | AID 624263, 2012 | PINK1 immunofluorescence, high-content cytometry, 24 h | Potency, µM (top dose mostly 76.6 µM), without a hit: at the top dose activation (PINK1 increase), usual class: activators; active = well fitted activation curve with a large enough effect; inconclusive = small, poorly fitted or top-dose-only effect; cell line not stated here; also: % of control where 0% means no effect; nearly all actives have a fitted effect of over 65% in size
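Decision-based qHTS: stable cells, 24 h exposure to five compound concentrations, CCCP as control. Fixed cells stained for PINK1 plus nuclear, mitochondrial and cell markers, cytometer read.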
Epigenetic reg: Quantitative High-Throughput Screen for Regulators of Epigenetic Control | murine LDR cells, GFP reporter derepression, 30 h | Potency, µM (doses to about 53.9 µM), for inactives: at the top dose GFP activation, most hits filed as activators | 280,000 compounds, 0.2% hits; also: % of control where 0% means no effect; nearly all actives have a fitted effect of over 60% in size
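Reporter derepression read as number of fluorescent GFP-positive objects, 20-120 um in size, counted by laser-scanning cytometer. Mouse LDR line with an epigenetically silenced CMV-GFP locus; compound incubation 30 h, 37 C.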
Sfp PPTase inh: qHTS Assay for Inhibitors of Bacillus subtilis Sfp phosphopantetheinyl transferase (PPTase); 4'-phosphopantetheinyl transferase ffp (Bacillus subtilis), Q9F4F7; Biochemical Sfp PPTase activity, qHTS; Potency, µM, inactives show largest response in the series, negative = inhibition, most hits filed as inhibitors; 310,000 compounds, 3.5% hits; AID 1490, 2009;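 also: the enzyme is Sfp with the accession as filed and its product quenches rhodamine fluorescence; 0% = enzyme reaction without inhibitor and -100% = no enzyme wells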
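Compounds were incubated with enzyme (final 15 nM) for 15 min at room temperature before substrate addition started the reaction. Fluorescence at 525 nm excitation, 598 nm emission was recorded immediately and after 30 minutes.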
ClpP mod: qHTS Assay for Activators of ClpP; ATP-dependent Clp protease proteolytic subunit (Bacillus subtilis (strain 168)), P80244; purified B. subtilis ClpP, FRET peptide cleavage, 20 min; Potency, µM (doses to about 57.5 µM), inactives show at the highest dose activity change, negative = active; 340,000 compounds, 1.9% hits; active = well fitted falling curve with a large enough effect; inconclusive = small, poorly fitted or top-dose-only effect; inactive = no such curve, though single readings can be large or run the other way; also: the source files actives as falling curves though it sought activators and does not explain the sign; nearly all actives have a fitted effect of over 65% in size
Target sequence (P80244 whole entry, looked up): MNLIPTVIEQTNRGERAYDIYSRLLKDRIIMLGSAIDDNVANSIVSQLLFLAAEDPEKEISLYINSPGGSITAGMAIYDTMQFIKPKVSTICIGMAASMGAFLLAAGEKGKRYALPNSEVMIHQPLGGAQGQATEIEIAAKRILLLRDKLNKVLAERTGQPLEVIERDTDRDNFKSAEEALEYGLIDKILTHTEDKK
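Buffer: 100 mM Tris/HCl pH8, 100 mM KCl, 0.05% low protease BSA, 2.5% glycerol, 0.01% Tween-20. ClpP 10 microg/mL final; 20 min RT; delta FRET normalized to ADEP and DMSO controls.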
RORgamma inh: qHTS for inhibitors of ROR gamma transcriptional activity; Nuclear receptor ROR-gamma (Mus musculus), P51450; Drosophila S2 Gal4-RORgamma UAS-luciferase reporter, 20 h; Potency, µM (series often up to 53.6 µM), inactives show top-dose activity change, negative = inhibition, most hits filed as inhibitors; 310,000 compounds, 5.4% hits; AID 2551, 2010; also: % is scaled to controls: 0 for no effect and ±100 for the full control effect; nearly all actives have a fitted effect of over 60% in size
Target sequence (P51450 whole entry, looked up, the tested form may be a part): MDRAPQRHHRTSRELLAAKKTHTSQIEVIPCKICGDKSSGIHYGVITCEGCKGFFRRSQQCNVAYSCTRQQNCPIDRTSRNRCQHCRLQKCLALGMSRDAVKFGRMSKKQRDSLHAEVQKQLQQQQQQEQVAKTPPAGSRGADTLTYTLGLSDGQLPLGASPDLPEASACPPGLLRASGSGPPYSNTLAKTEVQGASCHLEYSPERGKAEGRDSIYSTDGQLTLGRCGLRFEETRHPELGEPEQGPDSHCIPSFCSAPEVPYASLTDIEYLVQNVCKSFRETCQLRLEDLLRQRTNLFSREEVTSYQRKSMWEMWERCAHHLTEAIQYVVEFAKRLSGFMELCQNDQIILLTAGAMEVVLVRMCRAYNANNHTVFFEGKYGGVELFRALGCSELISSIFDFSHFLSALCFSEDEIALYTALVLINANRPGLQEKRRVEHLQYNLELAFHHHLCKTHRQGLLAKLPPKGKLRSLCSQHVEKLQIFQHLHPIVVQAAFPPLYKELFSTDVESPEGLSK
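Drosophila Schneider cells stably carrying a metallothionein-driven Gal4 DBD–ROR gamma fusion and a UAS-Photinus luciferase reporter were exposed to compound for 1 hr, then induced with copper sulfate (700 uM final) for 20 hr at ambient temperature before luminescence reading.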
Starred values were filed as active, the others as inactive; u = inconclusive; x = no result shown; [ ] = dose if it differs, or a comment. This is a sample that favours compounds with a hit; in the whole collection about 8.1% have one here. Unless noted, calls follow the shape of the dose curve; as a rule, active = well fitted curve in the direction sought with a large enough effect; inconclusive = small, poorly fitted or top-dose-only effect, or another doubt; inactive = no such curve, though single readings can be large; an effect the other way counts as inactive or inconclusive. Potency is read from the fitted curve at half-maximal effect.

SMILES	VP16 counter	PINK1 expr mod	Epigenetic reg	Sfp PPTase inh	ClpP mod	RORgamma inh
CCOc1ccc2c(CC)cc(=O)oc2c1OCC	-3.8%	0.0%	0.3%	18.2%	-2.2%	-1.8%
CCOc1cc(/C=C(\C#N)C(N)=O)cc(CSc2ccccc2)c1O	-7.4%	x	x	-24.5%	x	u
CN(C)CC(C)(C)CNC(=O)c1ccc(-n2c(=O)c(=O)[nH]c3ccccc32)cc1	x	x	-5.5%	x	x	x
Cc1ccc(OCC(=O)NNC(=S)NC(=O)c2cccs2)c(C)c1	11.2µM*	0.5%	x	15.9%	0.5%	10µM*
Cc1cc(Cl)ccc1N=c1ssnc1Cl	u	-0.3%	6.0%	7.08µM*	0.7%	11.2µM*
Cc1noc(C)c1CN1C(=O)NC(Cc2ccccc2)(Cc2ccccc2)C1=O	-0.8%	7.4%	-1.1%	6.0%	1.1%	11.2µM*
N#Cc1nc(-c2ccc(F)cc2)oc1NCc1ccccc1	u	9.5%	12.2%	u	5.0%	-29.1%
CCN(C(=S)NCc1ccccc1)c1cccc2ccccc12	u	2.4%	0.0%	7.9%	-1.6%	7.08µM*
Cc1cc(C)n2[nH]c(=O)c(N=Nc3ccccc3)c2n1	-4.1%	2.0%	-2.6%	-0.7%	-0.2%	5.4%
COc1ccc(-c2cc(C(=O)OCC(=O)NC3CC3)c3ccccc3n2)cc1OC	x	2.7%	x	x	x	x
COc1ccc(-c2csc(NC3OC(=O)c4c3ccc(OC)c4OC)n2)cc1OC (stereo unspecified)	7.94µM*	-1.5%	u	u	x	3.55µM*
CCN(CC)c1ccc(NS(=O)(=O)c2ccc(-c3coc(C)n3)cc2)c(C)c1	x	-3.0%	0.0%	x	-4.4%	x
O=C(NCC1CCC2(CCN(Cc3c[nH]c4ccccc34)CC2)O1)C1CCOCC1 (stereo unspecified)	x	-0.9%	x	x	x	x
O=C(N/N=C/c1cccs1)c1cc(-c2cccc3ccccc23)n[nH]1	5.01µM*	-1.0%	-1.0%	11.8%	0.2%	5.01µM*
COc1ccccc1C(=O)NNC(=O)C(=O)Nc1ccc(C)cc1	3.0%	-2.9%	x	25.3%	x	11.2µM*
CCN1CCN(c2cc(C(C)C)nc3c(-c4ccccc4)c(C)nn23)CC1	-11.2%	-2.5%	1.1%	u	x	-21.6%
COc1ccc2oc(C(=O)OCC(=O)N3CCN(C(C)=O)CC3)c(C)c2c1	x	3.6%	x	x	25.1µM*	x
COc1cc(C=NCc2ccccc2)ccc1O	x	4.8%	x	x	-0.9%	x
COc1ccc(NC(=O)c2sc3nc(N4CCCC4)c4c(c3c2N)CC(C)(C)OC4)cc1	-8.7%	-1.2%	x	10µM*	3.8%	20.6%
CCOC(=O)c1c(C)sc(-c2c(-c3ccc4c(c3)OCCO4)[nH]c3c2c(=O)n(C)c(=O)n3C)c1O	x	-0.1%	-0.8%	x	-2.5%	x
O=C(CCN1C(=O)C2C3C=CC(C3)C2C1=O)N1CCN(c2cccc(Cl)c2)CC1 (stereo unspecified)	-14.8%	6.7%	-2.0%	0.1%	-0.8%	38.6%
O=c1[nH]c(NCCO)nc2c1C1(CCCCC1)Cc1ccccc1-2	u	-1.1%	-1.0%	-1.4%	31.6µM*	-30.7%
COc1cc2nc(N3CCNCC3)nc(N)c2cc1OC	-7.4%	x	-0.8%	-5.0%	25.8%	6.7%
Cc1cc(C)cc(C(=O)NCCn2cc(C(=O)N3CCSCC3)nn2)c1	x	-0.6%	x	x	x	x
CNc1ccc(C=O)cc1Br	x	0.3%	x	x	-13.0%	x
SMILES	VP16 counter	PINK1 expr mod	Epigenetic reg	Sfp PPTase inh	ClpP mod	RORgamma inh
Cc1cccc2c1c1ccc3c(c1n2C)C(=O)C=CC3=O	-10.1%	u	u	3.55µM*	-4.1%	26.6%
Cc1ccc(/C=C2\SC(=S)N(C3CCS(=O)(=O)C3)C2=O)o1 (stereo unspecified)	-5.8%	-0.5%	-1.3%	50.1µM*	-1.0%	-20.6%
COc1cc(C=NNC(=S)Nc2ccc(S(=O)(=O)N3CCCCC3)cc2)cc(OC)c1OC	x	5.3%	x	x	-6.7%	x
Nc1c(C(=O)Nc2ccc(Br)cc2)sc2nc(-c3ccco3)ccc12	u	2.5%	3.2%	10µM*	-23.4%	-17.3%
Cc1cnc(SCC2CCCO2)nc1C1CCCN(Cc2cc3c(cc2Cl)OCO3)C1 (stereo unspecified)	x	1.0%	x	x	x	x
O=C(Nc1c(Cl)cc([N+](=O)[O-])cc1Cl)c1cc(Cl)cc(Cl)c1O	x	14.1µM*	x	x	-18.0%	x
COc1ccc(C(=O)Nc2ccc3c4c(cccc24)CC3)cc1	14.8%	-0.9%[38.3 µM]	0.4%	-1.2%	1.0%	21.1%
CCC(=O)NC(=S)Nc1cccc(NC(=O)c2ccc(Cl)cc2Cl)c1	6.31µM*	0.3%	1.7%	25.7%	-3.4%	2.82µM*
CCOc1ccc(-n2c(C)cc(/C=N/NC(=O)C(N)=O)c2C)cc1	-9.1%	1.9%	-0.1%	-11.8%	x	22.7%
COc1ccc(N2C(=O)CC(NNc3nc4ccccc4s3)C2=O)cc1 (stereo unspecified)	-12.7%	3.3%	4.3%	-4.6%	x	21.0%
Cc1csc(NC(=O)c2ccc(Cl)cc2[N+](=O)[O-])n1	-2.5%	0.7%	-1.4%	5.5%	x	u
O=C(N/N=C/c1oc(O)c2ccccc12)c1ccccc1O	-0.8%	0.1%	2.3%	29.9%	u	u
COc1ccc(C(c2nnnn2C2CCCC2)N2CCN(C(=O)c3ccco3)CC2)cc1OC (stereo unspecified)	-10.8%	1.2%	x	2.0%	x	5.7%
Cc1ccc2nc(SC(C(=O)c3ccccc3)c3ccccc3)nc(C)c2c1 (stereo unspecified)	15.8µM*	8.2%	0.0%	-0.3%	u	u
O=[N+]([O-])c1ccc(N2CCN(C(=S)c3cccc([N+](=O)[O-])c3)CC2)cc1	-6.9%	0.9%	-1.4%	5.62µM*	x	4.4%
Cc1ccc(S(=O)(=O)Nc2nsc(N)n2)cc1	2.2%	1.8%	12.3%	35.5µM*	-3.4%	u
CCn1cc(C(=O)NCc2ccc(C)cc2)c(=O)c2cc(S(=O)(=O)N(C)C3CCCCC3)ccc21	x	2.6%	1.8%	x	-5.7%	x
CC(/C=N/NC(=O)c1cccc(F)c1)=C\c1ccccc1	-17.5%	2.8%	x	-19.8%	-2.8%	-30.9%
O=c1[nH]cnc2c1c(-c1ccccc1)cn2-c1ccccc1	-5.0%	-1.6%	x	-6.6%	-0.8%	-14.6%
COc1ccc(OC)c2nc3c(cc12)CCC3	u	1.3%	x	-8.6%	-15.1%	15.8µM*

Source: PubChem BioAssay (National Center for Advancing Translational Sciences (NCATS))
